Source: PubChem (National Center for Advancing Translational Sciences (NCATS))
Sampled rows, rich in hits. Any-hit rate of the full collection: about 8.7%.
G9a block – G9a (human) methyltransferase inhibition; Q96KQ7; G9a H3K9 monomethylation, AlphaScreen, 2 h; Potency, µM (doses to about 102 µM), for inactives: at the highest dose activity, negative = inhibition, actives largely listed as inhibitors; 350,000 tested, 8.8% active; AID 504332; further: on the % scale 0 is the no-effect control and ±100 the full control effect; nearly all actives have a fitted effect of over 75% in size
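AlphaScreen read-out: biotin-H3K9 peptide (500 nM) methylation by 20 nM enzyme with 20 uM SAM, 2 h at room temperature after 15 min compound preincubation; anti-monomethyl H3K9 antibody plus donor/acceptor beads, 10 min dark.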
HP1b chromo inh – blocks HP1-beta chromodomain binding to methylated histone tails | P83916 | AlphaScreen HP1-beta / biotin-H3K9me3 peptide binding | Potency, µM (highest dose often 114 µM), without a hit: at the top dose activity change, negative = inhibition, hits mostly inhibitors | 390,000 tested, 0.56% active | AID 540317; further: nearly all actives have a fitted effect of over 70% in size
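AlphaScreen: HP1-beta (50 nM) preformed 30 min with biotin-H3(1-18)K9me3 peptide (50 nM) in PBS pH 7.4, 0.01% Tween-20. Compound added for 30 min at RT, then streptavidin donor/nickel chelate acceptor beads (10 ug/mL) for 30 min.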
Sfp inh – Sfp phosphopantetheinyl transferase inhibition; Q9F4F7; Biochemical Sfp PPTase activity, qHTS; Potency, µM, without a hit: largest response in the series, negative = inhibition, actives largely listed as inhibitors; 310,000 tested, 3.5% active;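 further: the enzyme is Sfp with the accession as filed and its product quenches rhodamine fluorescence; 0% = enzyme reaction without inhibitor and -100% = no enzyme wells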
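Sfp 15 nM + cpd, 15 min RT; start w/ rhodamine-CoA 5 uM, BHQ-2-YbbR 12.5 uM (final); 50 mM Hepes pH 7.6, 10 mM MgCl2, 0.01% NP-40, 0.01% BSA; read 525/598 nm at 0 and 30 min.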
JMJD2A Tudor inh – blocks the human JMJD2A Tudor domain. O75164. AlphaScreen JMJD2A-Tudor / H3K4me3 peptide binding. Potency, µM (highest dose often 114 µM), for inactives: at the top dose activity change, negative = inhibition, usual class: inhibitors. 390,000 tested, 4.4% active; further: on the % scale 0 is the no-effect control and ±100 the full control effect; nearly all actives have a fitted effect of over 50% in size
BAZ2B block – inhibitors of human BAZ2B bromodomain; 360,000 tested, 4.4% active; Potency, µM (top dose mostly 114 µM), inactives show at the top dose activity change, negative = inhibition, most hits filed as inhibitors; AlphaScreen BAZ2B-H3K14Ac peptide displacement; AID 504333; Q9UIF8; further: on the % scale 0 is the no-effect control and ±100 the full control effect; nearly all actives have a fitted effect of over 60% in size
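BAZ2B (50 nM) with biotin-H3(5-23)K14Ac peptide (50 nM) in PBS pH 7.4, 0.01% Tween-20, preformed 30 min, then compound 30 min at room temperature; top concentration 110uM. AlphaScreen streptavidin donor/nickel chelate acceptor beads (10 ug/mL final), 20 min dark, signal read.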
ALOX12 inh – inhibitors of human 12S-lipoxygenase ALOX12; 580,000 tested, 1.1% active; Potency, µM (series often up to 108 µM), without a hit: at the highest dose activity change, negative = inhibition, most hits filed as inhibitors; purified 12hLO, xylenol orange hydroperoxide absorbance; AID 1671190; further: on the % scale 0 is the no-effect control and ±100 the full control effect
Target sequence (P18054 whole entry, looked up): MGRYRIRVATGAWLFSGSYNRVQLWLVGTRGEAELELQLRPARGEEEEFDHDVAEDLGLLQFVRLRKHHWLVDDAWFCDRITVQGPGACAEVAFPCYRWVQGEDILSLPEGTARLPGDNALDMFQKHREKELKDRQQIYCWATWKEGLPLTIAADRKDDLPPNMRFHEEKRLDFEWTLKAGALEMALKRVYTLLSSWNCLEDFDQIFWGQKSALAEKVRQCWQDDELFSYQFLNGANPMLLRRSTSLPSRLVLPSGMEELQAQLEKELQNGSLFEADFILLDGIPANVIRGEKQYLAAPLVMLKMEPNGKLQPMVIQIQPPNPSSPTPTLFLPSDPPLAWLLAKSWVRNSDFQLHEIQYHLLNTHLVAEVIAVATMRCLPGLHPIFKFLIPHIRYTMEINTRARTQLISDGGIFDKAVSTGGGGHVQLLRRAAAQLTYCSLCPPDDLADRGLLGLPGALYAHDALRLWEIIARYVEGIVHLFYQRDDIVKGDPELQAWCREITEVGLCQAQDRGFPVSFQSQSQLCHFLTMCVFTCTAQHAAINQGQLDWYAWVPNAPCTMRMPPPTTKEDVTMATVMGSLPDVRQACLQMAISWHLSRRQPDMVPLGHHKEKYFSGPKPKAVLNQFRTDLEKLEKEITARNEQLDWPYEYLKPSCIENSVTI
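Purified human 12hLO (150 nM final) in 25 mM Hepes, 0.01% Triton X-100, pH 7.0 was preincubated 15 min at room temperature with compound. Then 40 uM arachidonic acid was added, 30 min. Hydroperoxide was read by Fe-XO absorbance ratio 573/405 nm.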
* marks the source's active call; other numbers are inactive results; i = inactive; ? = inconclusive; nt = not tested or not shown; [ ] = remark or other dose. The call rests on the fitted dose curve; in most records, active means well fitted curve in the direction sought with a large enough effect; inconclusive means small, poorly fitted or top-dose-only effect, or another doubt; inactive means no such curve, though single readings can be large; an effect the other way counts as inactive or inconclusive. Potency means the concentration at half of the fitted maximal effect.

SMILES	G9a block	HP1b chromo inh	Sfp inh	JMJD2A Tudor inh	BAZ2B block	ALOX12 inh
Cc1ccc(/C=N/n2c(-c3ccc(Cl)cc3)n[nH]c2=S)s1	?	22%	-3%	?	1%	-22%
Cn1c(=O)c2c(nc(Cl)n2CC(=O)N2CCCC2=O)n(C)c1=O	nt	nt	nt	nt	nt	-28%
COc1ccc(CC(=O)NC(C)c2nnc(SCC(=O)c3ccc(Br)cc3)n2C)cc1 (configuration not stated)	40µM*	10%	?	-11%	-25%	-31%
CCC(=O)Nc1sc2c(c1C(N)=O)CCC2	19%[59 µM]	1%	9%	-24%	8%	0%
Cc1ccc(NS(=O)(=O)c2ccc(-c3cnc(C4CC4)o3)cc2)cc1F	nt	nt	nt	nt	nt	3.5µM*
Cc1ccc(/C=C/C(=O)Nc2nnc(C)s2)o1	-8%[59 µM]	13%	-10%	-4%	1%	-4%
CCC(=O)NC(=S)NNC(=O)c1ccc(OC)cc1	22µM*	32%	56µM*	22µM*	4%	2%
Cc1ccc(C2C(C(=O)c3sc(C)nc3C)=C(O)C(=O)N2CCN2CCOCC2)o1 (configuration not stated)	35µM*	4%	-9%	?	-33%	?
Cc1ccccc1Cn1ccc(NC(=O)c2cc3ncc(Br)cn3n2)n1	-37%	33%	8%	-11%	50µM*	7%
COC(=O)Cn1c(=O)c2c(nc(-n3nc(C)cc3C)n2CC(C)C)n(C)c1=O	nt	nt	nt	nt	nt	13%
OC[C@@H]1CN(Cc2cccc3ccccc23)C[C@H](n2cnc3c(NCc4ccco4)ncnc32)O1	nt	nt	nt	nt	nt	35µM*
CCOC(=O)c1cccc(OCC(O)Cn2c(=O)c3ccccc3n3nc(C)cc23)c1 (configuration not stated)	nt	nt	nt	nt	nt	-1%
C1CCN(c2nc(NNc3nc(N4CCCCC4)nc(N4CCCCC4)n3)nc(N3CCCCC3)n2)CC1	nt	nt	nt	nt	nt	24%
Cc1nc(N2CCN(C)CC2)c2cc(-c3ccccc3)sc2n1	50µM*	28%	?	-11%	16%	-9%
C[S+](=O)([O-])N1CC2(Cc3ccccc31)CN(C(=O)c1ccccc1Cl)C2	nt	nt	nt	nt	nt	-6%
O=C(Nc1cc2c3c(c1)CC(=O)N3CCC2)c1ccc(Br)o1	?	14%	nt	-18%	-27%	?
CCOc1cc(C(=S)N2CCOCC2)ccc1OC(=O)c1ccccc1	22µM*	-25%	79µM*	-34%	?	?
O=C(O)c1ccc(Nc2nc(-c3cccnc3)nc3ccccc23)cc1	56µM*	nt	13%	nt	-1%	nt
CCCSC1=C(C#N)C(c2ccc(O)c(OC)c2)CC(=O)N1 (configuration not stated)	50µM*	35%	10%	-6%	10%	-2%
FC(F)(F)c1ccnc(NCc2ccc(Cl)cc2)n1	83%	113%	11%	63%	61%	0%
N#Cc1ccc(Cl)cc1NC(=S)NCCc1ccccc1	nt	nt	nt	nt	nt	23%
COc1ccc(/C=C2\NC(=S)N(CC3CCCO3)C2=O)c(OC)c1C (configuration not stated)	50µM*	17%	-18%	-32%	?	?
CCOc1cccc(-c2cc(C(=O)O)c3ccc(C)c(C)c3n2)c1	nt	nt	nt	nt	nt	40µM*
CCN1C(=O)/C(=C2\C=Cc3cc(C)ccc3N2CC)OC1=S	?	?	1%	?	?	21%
CN1Cc2sc(NC(=S)NC(=O)c3ccccc3)c(C#N)c2CC1(C)C	10µM*	?	32µM*	35µM*	45µM*	0%
SMILES	G9a block	HP1b chromo inh	Sfp inh	JMJD2A Tudor inh	BAZ2B block	ALOX12 inh
CN(C)/[N+]([O-])=N/Oc1cc(ON=[N+]([O-])N2CCN(c3ncccn3)CC2)c([N+](=O)[O-])cc1[N+](=O)[O-]	nt	53%	50µM*	-19%	nt	nt
CCN(CC)c1ncc(C=O)s1	nt	nt	nt	nt	nt	-21%
Cc1cccc(-c2nnc(SCC(=O)NC3CCCC3)o2)c1	3%	22%	7%	1%	-2%	-15%
Cc1noc(C2CC3(CCN(C(=O)c4cccs4)CC3)CN2C)n1 (configuration not stated)	nt	nt	nt	nt	nt	13%
COc1ccc(Cl)cc1NC(=O)CN(C)C(=O)Cc1ccsc1	28µM*	40%	nt	-10%	-4%	-1%
COc1ccc(C(NCC(=O)Nc2c(C)cccc2C)c2ccccc2)cc1 (configuration not stated)	?	28µM*	?	20µM*	32µM*	0%
CCC1(C(=O)NCc2cccc(C(F)(F)F)c2)CCCCC(=O)N1 (configuration not stated)	nt	nt	nt	nt	nt	3%
COc1ccc(C(=O)[C@H]2[C@H]3C(=O)N(c4ccc(OC(C)=O)cc4)C(=O)[C@H]3C3C=CC=NN32)cc1 (some centres not stated)	nt	6%	2%	-23%	-20%	0%
O=C(CCCn1c(=S)[nH]c2ccsc2c1=O)NCCc1ccccc1	10µM*	40%	2%	7%	-1%	-36%
COc1cc(-c2n[nH]c(=S)n2C(C)c2ccccc2)cc(OC)c1OC (configuration not stated)	nt	32%	0%	13µM*	-1%	?
Cc1cccc(NC(=S)N/N=C2/CCCCc3ccccc32)c1	-10%[59 µM]	?	1%	?	40µM*	32µM*
O=C(Cc1ccc(F)cc1)N1CCC(Cc2nc(-c3ccc(F)cc3)no2)CC1	nt	nt	nt	nt	nt	18%
CCOC(=O)c1c(NC(=O)c2cccs2)sc2c1CCCC2	66%[59 µM]	129%	16%	12%	37%	3%
Cc1ccc(S(=O)(=O)N2CCCC2)cc1[N+](=O)[O-]	33%[59 µM]	20%	16%	-18%	5%	-7%
CCOC(=O)C1=C(O)/C(=C/c2ccc(-c3ccccc3C(=O)O)o2)SC1=Nc1ccc(C)cc1	12%	-15%	5%	50µM*	-36%	?
CCCCCCCCCCCCCCCCCC(=O)NCC(COP(=O)([O-])OCC[N+](C)(C)C)OCC (configuration not stated)	13µM*	nt	nt	nt	nt	nt
O=C(Nc1ccc(I)cc1F)c1ccc(-c2ccccc2)cc1	nt	nt	nt	nt	nt	13%
C=CCNC(=O)CCc1c(CC)nn(-c2ccc(OC)cc2)c1Oc1ccccc1F	nt	nt	nt	nt	nt	-15%
Cc1cccc(C)c1NC(=S)NC(C)(C)CO	?	86%	10%	-3%	18%	107%
Cc1cc(NCc2cccnc2)n2ncc(-c3ccccc3)c2n1	nt	nt	nt	nt	nt	23%
Cc1ccc(C(=O)N/C(=C/c2ccco2)C(=O)N2CCCCC2)cc1	50µM*	-3%	-3%	-19%	-9%	?
Cc1c(OCc2nn[nH]n2)ccc2c3c(c(=O)oc12)CCCC3	71µM*	14%	10%	-25%	-1%	-2%
CCC1Oc2ccc(C)cc2N(CC(=O)N2CCN(c3ccc(F)cc3)CC2)C1=O (configuration not stated)	45µM*	13%	-6%	?	-23%	nt
Cc1ccc(-c2ccc(CCC(=O)O)n2-c2cccc(C(=O)O)c2)cc1	45µM*	10%	-20%	-26%	-12%	0%
O=C(Nc1ccnn1Cc1cccs1)c1cccc(S(=O)(=O)N2CCCC2)c1	nt	nt	nt	nt	nt	22%
